This note sets out measurements from PubChem BioAssay (NCI).

Structures are written as SMILES. About 83,000 compounds went through this panel and 20% of them were active in at least one assay; those are over-represented in the sample as a whole.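 Assay: single dose, 48 h. Readout: percent growth (0 = no net growth; negative = cell death). Active: <10.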 Calls of active or inactive are those of the source.

This experiment has as its system HL-60(TB) leukemia. In words: NCI-60 one-dose screen, 48 h (100 = growth as untreated, 0 = no growth, -100 = all killed). As to conditions: 10 µM unless noted.
For `CC(C)(C)c1ccc(C(=O)Nc2nc3ccc(O)cc3s2)cc1`, the growth was 24.8% (inactive).
Regarding `COc1ccc(/C=C2\SC(=Nc3cc(C)on3)NC2=O)cc1`, the growth is 94.6% (inactive).
`CCOC(=O)C1=C(C)NC(C)=C(C(=O)OCc2ccccc2)C1c1cccc(C#N)c1` (stereo not given): the growth is 16.1% (inactive).
The same measure for `O=C(CSc1nc2ccccc2c(=O)n1-c1ccccc1)Nc1cccc(C(=O)/C=C/c2ccccc2Cl)c1`: 108% (inactive).
For `COc1ccc(NC(=O)c2sc3nc(-c4cnccn4)cc(-c4cccs4)c3c2N)cc1` the value was 56.2% (inactive).
On to `COC(=O)c1ccc(NC2=C(Cl)C(=O)C(C)=C(C)C2=O)cc1`, for which the growth was 41.3% (inactive).
For `Cc1nc(/N=C(N)/N=C(\N)c2cccc(Br)c2)sc1C` the value was 12.4% (inactive); for `CN1CCN(c2ccc(Nc3nc(NCCNC(=O)c4ccccc4)c4sccc4n3)cc2)CC1`, 22.2% (inactive).
For `CCN1C(=O)N(CC)C2C1NN=C1SC(c3ccccc3)=CC(=O)N12` (stereo not given) the value was -2.48% (active); for `COc1ccc(N2CCN(C3=C(Cl)C(=O)c4ncccc4C3=O)CC2)cc1`, -4.99% (active); for `Cc1cccc2c3c(sc12)C(c1ccc(Cl)cc1)c1c(nc(CC(=O)Nc2ccccc2)[nH]c1=O)O3` (stereo not given), 71.3% (inactive).
The same measure for `O=[N+]([O-])c1ccc(O)c2ncccc12`: -5.62% (active); for `CN(C)c1ccc(/C=N/Nc2nc(N/N=C/c3ccc(N(C)C)cc3)nc(N3CCOCC3)n2)cc1`: 96.7% (inactive).
Consider `COc1cccc(/C=C/C(=O)c2ccc(NC(=O)COc3cccc4cccnc34)cc2)c1`, for which the growth was 80.5% (inactive).
For the molecule `COc1ccc2c(c1)Oc1nc(N)c(C#N)c(N)c1C2Sc1ccc(C)cc1` (stereo not given), the growth is -22.3% (active).
Turning to `CCc1cccc(NC(=O)CNc2cc(S(=O)(=O)N(C)C)cc(C)c2C)c1`, the growth is 128% (inactive).
The same measure for `O=C(Nc1ccccc1)Nc1nc2ccc([N+](=O)[O-])cc2s1`: -35.9% (active).
For `CCc1cc(O)ccc1Nc1cc(-c2ccc(-n3cccn3)cc2)[nH]n1` the value was 58.6% (inactive); for `CCN(CC)S(=O)(=O)c1ccc(-c2nc(C(Cl)Cl)nc3cc(C)nn23)cc1`, -9.17% (active).
`O=S(=O)(NCCCNc1nccc(-c2[nH]c(-c3ccccc3)nc2-c2ccc(F)c(O)c2)n1)c1ccc(C(F)(F)F)cc1`: the growth was -3% (active).
`Cc1ccc(-c2cc3nc(C(Cl)Cl)nc(-c4ccccc4)n3n2)cc1`: the growth was 55.1% (inactive).
The same measure for `N/C(=N\c1nc2c(Cl)cc(Cl)cc2s1)C(Cl)(Cl)Cl`: 4.49% (active).
For `O=C1c2c(c3c4cccnc4[nH]c3c3ccc4ccccc4c23)C(=O)N1CCN1CCOCC1` the value was 42.2% (inactive); for `N#Cc1c(-c2ccccc2)cc(-c2c[nH]c3ccccc23)nc1-c1c[nH]c2ccccc12`, 104% (inactive).
Turning to `Cc1cccc2sc(/N=C(\N)C(Br)Br)nc12`, the growth was 0.778% (active).
For `O=C(CSc1nc2ccccc2c(=O)n1-c1ccc(Cl)cc1)N/N=C/c1ccc(Oc2ccc(Cl)cc2)cc1` the value was 111% (inactive).
In the case of `CCN(CC)Cc1c(-c2cccc(OC(F)(F)F)c2)[nH]c2ccc(N3CCCC3)cc2c1=O`, the growth was 72.9% (inactive).
For `CCC1=Cc2c(OC)cccc2OC12C=Cc1c(OC)cccc1O2` (stereo not given) the value was -6.34% (active); for `Cc1ccccc1NC(=O)/C=C/c1ccc(OCCOc2ccc3c(C)cc(=O)oc3c2)cc1`, 97.2% (inactive).
Consider `OCC(Nc1ncnc2ccc(-c3cnc4cnccn34)cc12)c1ccccc1` (stereo not given), for which the growth is 78.1% (inactive).
Take `CN(C)CCCNc1c2ccccc2nc2c1oc1ccc(Cl)cc12`: the growth was -1.29% (active).
Consider `O=C1CC(=O)N2CSCN(C(c3ccccc3)c3nc4ncncc4[nH]3)C2=N1` (stereo not given), for which the growth was 118% (inactive).
For the molecule `C#CCOc1ccccc1C(Nc1ccccc1)c1nnnn1C1CCCCC1` (stereo not given), the growth was 91.6% (inactive).
As to `O=C1C2=C(C(=O)c3c(O)cccc31)C(c1ccco1)c1sc(=O)[nH]c1S2` (stereo not given), the growth was -17.6% (active).
The same measure for `Nc1ncc(-c2ccc3ncnc(N4CCc5cc(F)c(Cl)cc54)c3c2)cn1`: 7.66% (active); for `CC(C)N=C(N/C(N)=N/c1nc2ccccc2s1)NC(C)C`: 41.7% (inactive); for `COc1ccc(-c2nc3ccc(-c4nnc(SCC(=O)Nc5ccc(C(=O)/C=C/c6ccc(Cl)cc6)cc5)o4)cc3[nH]2)cc1OC`: 88.7% (inactive).
The same measure for `N#Cc1c(-c2cccs2)cc(-c2cnccn2)nc1SCC(=O)N/N=C/c1ccncc1`: 118% (inactive).
For the molecule `C=C(C)[C@@H]1CC[C@]2(COP(=O)(OCC)OCC)CC[C@]3(C)[C@H](CC[C@@H]4[C@@]5(C)CCCNC(C)(C)[C@@H]5CC[C@]43C)[C@@H]12`, the growth was -56.4% (active).
As for `COC(=O)c1ccc(NC(=S)N2CCc3ccc([N+](=O)[O-])cc3C2)cc1O`, the growth was 97.7% (inactive).
